# Laboratory results from ChEMBL document CHEMBL4808148, “HDAC6 screening dataset using tau-based substrate in an enzymatic assay yields selective inhibitors and activators” (2021).
# About 150 (2.7%) of roughly 5,600 compounds showed an effect of 50% or more. The full list was thinned out, with strong results kept by preference.
# Target: T1, Protein deacetylase HDAC6 (Homo sapiens) (UniProt Q9UBN7)
# T1 sequence (whole entry): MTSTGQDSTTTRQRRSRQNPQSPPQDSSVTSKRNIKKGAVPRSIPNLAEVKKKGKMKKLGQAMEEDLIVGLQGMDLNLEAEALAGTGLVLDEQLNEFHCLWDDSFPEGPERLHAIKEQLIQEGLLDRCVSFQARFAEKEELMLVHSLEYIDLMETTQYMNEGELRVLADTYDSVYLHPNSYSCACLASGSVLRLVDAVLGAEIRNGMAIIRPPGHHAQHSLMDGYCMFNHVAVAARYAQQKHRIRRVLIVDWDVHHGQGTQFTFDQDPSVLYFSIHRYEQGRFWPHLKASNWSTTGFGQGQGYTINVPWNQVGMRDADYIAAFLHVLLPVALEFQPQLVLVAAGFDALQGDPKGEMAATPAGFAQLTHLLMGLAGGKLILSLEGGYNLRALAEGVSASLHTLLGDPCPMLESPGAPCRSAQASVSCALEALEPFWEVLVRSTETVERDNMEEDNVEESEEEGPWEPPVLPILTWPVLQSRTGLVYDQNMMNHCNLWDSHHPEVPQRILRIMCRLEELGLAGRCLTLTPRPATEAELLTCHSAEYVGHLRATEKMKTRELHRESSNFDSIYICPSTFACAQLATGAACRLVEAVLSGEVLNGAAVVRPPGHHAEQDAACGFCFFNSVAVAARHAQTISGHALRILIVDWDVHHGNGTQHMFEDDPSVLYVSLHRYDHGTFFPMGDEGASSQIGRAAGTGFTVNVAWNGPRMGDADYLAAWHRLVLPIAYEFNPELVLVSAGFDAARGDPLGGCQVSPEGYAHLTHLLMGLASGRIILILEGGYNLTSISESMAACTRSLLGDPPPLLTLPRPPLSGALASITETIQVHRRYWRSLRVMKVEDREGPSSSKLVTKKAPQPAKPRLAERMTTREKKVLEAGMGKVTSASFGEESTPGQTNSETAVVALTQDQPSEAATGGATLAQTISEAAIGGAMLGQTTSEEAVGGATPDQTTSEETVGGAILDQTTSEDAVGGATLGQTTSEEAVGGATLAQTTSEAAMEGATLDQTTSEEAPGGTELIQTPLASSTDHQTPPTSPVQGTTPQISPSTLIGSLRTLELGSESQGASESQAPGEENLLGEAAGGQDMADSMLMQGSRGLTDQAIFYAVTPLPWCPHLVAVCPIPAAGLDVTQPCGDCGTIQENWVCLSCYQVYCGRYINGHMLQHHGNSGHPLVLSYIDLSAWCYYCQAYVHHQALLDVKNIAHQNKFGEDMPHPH
# Details: at 10 µM
row,SMILES,inhibition [%]
1,CN1C(=O)N[C@H](Cc2c[nH]c3c(Cl)cccc23)C1=O,2.4
2,COc1cc2c(=O)c(-c3ccc(O)cc3)coc2cc1O,96.6
3,CC(C(=O)O)c1cccc(C(=O)c2ccccc2)c1 (stereo not drawn),4.07
4,CN(C)Cc1ccc(S(=O)(=O)n2ccc(/C=C/C(=O)NO)c2)cc1,97.8
5,O=c1c(-c2ccc(O)cc2)coc2cc(O)cc(O)c12,57.9
6,O=C(O)COc1cccc(CN(Cc2ccc(-n3cccn3)cc2)S(=O)(=O)c2cccnc2)c1,0.4
7,O=C(O)CN1C(=O)c2cccc3cccc(c23)C1=O,5.8
8,CCCCOc1ccc(C(=O)CCN2CCCCC2)cc1,-4.56
9,O=C(Nc1ccccc1)c1cc([N+](=O)[O-])ccc1Cl,-4.52
10,N=C(N)Nc1ccc(Cl)cc1,0.23
11,CC(C)(C)C1CCc2c(sc(NC(=O)c3ccco3)c2C(=O)O)C1 (stereo not drawn),-1.94
12,Cc1ccnc(NS(=O)(=O)c2ccc(N)cc2)n1,-3.6
13,COc1cccc(-c2ccc(NC(=O)C3=C(C(=O)O)CCC3)c(F)c2)c1,94
14,CC(C)(C)c1cc(C(=O)/C=C/c2ccc(C(=O)O)cc2)cc(C(C)(C)C)c1,2.42
15,CC1=NN(c2ccccc2)C(=O)C1,-3.47
16,COc1ccc(C[C@@H](C)[C@@H](C)Cc2ccc(OC)c(OC)c2)cc1OC,-2.57
17,N[C@@H](CCC(=O)O)C(=O)O,-3.62
18,CCCC[C@@H](NC(=O)[C@@H](Cc1cn(C(=O)OC)c2ccccc12)NC(=O)[C@H](CC(C)(C)C)NC(=O)N1[C@H](C)CCC[C@@H]1C)C(=O)O,-9.33
19,Cc1ccc(-c2cn3c4c(sc3n2)CCCC4)cc1,95.1
20,CCCCOc1ccc(CC(=O)NO)cc1,75.5
21,COc1ccc2c(c1)C(C(=O)N(Cc1ccc(N(C)C)cc1)c1ccc(C(C)C)cc1)CCC2 (stereo not drawn),-3.38
22,Cc1cccc(-c2n[nH]cc2-c2ccc3ncccc3n2)n1,-0.98
23,COc1cc(NC(=O)c2ccc(-c3ccc(Cl)cc3)o2)cc(OC)c1,4.45
24,C[C@H](NCc1ccc(OCc2ccccc2F)cc1)C(N)=O,69.9

row,SMILES,inhibition [%]
1,O=C(Nc1cccc2c(=O)cc(-c3nnn[nH]3)oc12)c1ccc(OCCCCc2ccccc2)cc1,2.83
2,Nc1ncc2c(n1)CC(c1ccco1)CC2=O (stereo not drawn),10.6
3,COc1cc2nc(C3CC3)nc(N3CCN(c4ccccc4OC)CC3)c2cc1OC,0
4,O=C(CN1C(=O)C2(CCCC2)NC[C@H]1c1cc(F)cc(F)c1)Nc1ccc2c(c1)C[C@@]1(C2)C(=O)Nc2ncccc21,-4.92
5,NC(=O)c1cccnc1,9.25
6,O=C(Nc1ccc(C(O)(C(F)(F)F)C(F)(F)F)cc1)c1ccc(C(F)(F)F)cc1,0.41
7,CO/N=C1\C[C@@H](C(=O)NC[C@@H](O)c2ccccc2)N(C(=O)c2ccc(-c3ccccc3C)cc2)C1,-5.99
8,O=C1Nc2ccccc2/C1=C1/Nc2ccccc2/C1=N\O,36.4
9,COc1ccc(CNC(=O)Nc2ncc([N+](=O)[O-])s2)cc1,64.8
10,N[C@@H](CC(=O)NO)C(=O)O,-1.74
11,CCCn1c(=O)c2[nH]c(-c3cnn(Cc4cccc(C(F)(F)F)c4)c3)nc2n(CC)c1=O,2.86
12,CCCCCCCCCCCCCCCC(=O)OC[C@H](COP(=O)([O-])OCC[N+](C)(C)C)OC(=O)CCCCCCCCCCCCCCC,-0.71
13,CCNC(=O)NS(=O)(=O)c1sc(CC(C)C)cc1-c1ccc(Cn2c(-c3ccccc3)nc(OC)c2C=O)cc1,-1.89
14,O=C1c2ccccc2C(=O)C1c1ccccc1,0.29
15,O=C(c1ccc(CN2CCOCC2)cc1)N1CCN(C2CC2)CC1,4.17
16,CN(C)CC(O)Cn1c2ccc(Br)cc2c2cc(Br)ccc21 (stereo not drawn),-0.45
17,CC(C)Oc1ccc2c(=O)c3cc(C(=O)O)ccc3oc2c1,76.3
18,Cc1cc(-c2nc(-c3ccc(OC(F)(F)F)cc3)no2)nn1Cc1ccnc(N2CCN(C3CC3)CC2)c1,-4.46
19,O=C(Cc1ccc(-c2ccccc2)cc1)Nc1ccccn1,44.2
20,FC(F)(F)c1cc(NC(=S)Nc2ccc(Br)cc2-c2nnn[nH]2)cc(C(F)(F)F)c1,67.5
21,CCNC(=O)/C=C/c1cccc(Br)c1,11.1
22,O=C(O)C1CCCN(CCC=C(c2ccccc2)c2ccccc2)C1 (stereo not drawn),-1.71
23,Cc1ccc(C(=O)C(C)CN2CCCCC2)cc1 (stereo not drawn),4.79
24,Nc1nccc(/C=C/c2ccccc2)n1,96.2
